Bioassay records: PubChem BioAssay, several laboratories
Hits are enriched below; roughly 5.1% of the tested compounds scored in any of these assays.
GRIN3A LBD mod: modulates the human NR3A ligand-binding domain; NR3A LBD differential scanning fluorimetry, Tm shift; 0% = protein alone, 100% = glycine-bound protein; Tm shift relative to glycine control, % at 25 µM; 2.5% of 340,000 active;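 active = melting temperature shift of at least 10% of the positive control shift, at one fixed dose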
MPTP inh: permeability transition pore inhibition; 1.4% of 360,000 active; AID 602449; inhibition, % at 10 µM; isolated mouse mitochondria, Ca2+ swelling absorbance, 30 min;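 active = inhibition of 50% or more, scaled per plate between neutral and stimulator controls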;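 also: 0% = DMSO wells given calcium and 100% = 1 mM EGTA wells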
ANO1 block: blocks the mouse calcium-activated chloride channel TMEM16A | Q8BHY3 | HEK293 TMEM16A/YFP iodide influx fluorescence, ionomycin | normalized B-score (activity score, 25-100; higher = stronger inhibition) at 10 µM | 1.2% of 310,000 active;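 active = ratio plate-corrected score three or more library SD toward inhibition, starting fluorescence score within five deviations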;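 also: score derived from kinetic fluorescence span divided by baseline fluorescence per well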
TMEM16A act: activates or potentiates the mouse TMEM16A chloride channel. Q8BHY3. B-score at 10 µM. 0.3% of 340,000 active. HEK293 TMEM16A/YFP-H148Q/I152L, iodide quench fluorescence; active compounds read low. AID 623877;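 active = fluorescence-ratio B-score plate-corrected deviation score at least 3 library SD below zero, with starting fluorescence score within 5 deviations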;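 also: channel opened by trigger with iodide after compound preincubation; score built on the fluorescence ratio of max minus min over baseline; more negative score means more quench and so TMEM16A activation or potentiation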
CRFBP-R2 block: antagonists of CRF-binding protein/CRF-R2 receptor complex; HEK293 CRF-R2/CRF-BP, CRF-induced calcium fluorescence; inhibition, % at 11.8 µM; 0.59% of 350,000 active; AID 588475;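 active = inhibition of the ligand-induced calcium signal above about 50% at the single tested concentration, limit read from the data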
CRFBP-R2 agonist: CRF-BP/CRF-R2 complex agonism; 0.46% of 350,000 active; HEK293 CRF-R2/CRF-BP, calcium dye fluorescence (FLIPR); percent of saturating CRF peptide response; activation, % at 13.2 µM; AID 588473;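 active = activation of at least 50%, plus an integration ratio under a set limit after plate pattern correction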;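 also: plate controls were neutral control wells without compound for no effect and CRF at EC100 for full effect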
TMEM16A reconf: re-confirmation of mouse TMEM16A chloride channel inhibitors | inhibition, % at 10 µM | shares compounds with ANO1 block | HEK293 TMEM16A/YFP-H148Q, iodide quench fluorescence; ionomycin added to raise cell calcium | 39% of 2,300 active | AID 652189;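 active = mean duplicate percent inhibition, scaled so buffer wells are 0 and the reference blocker 100, over three buffer SD above buffer mean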
TMEM16A Ca cntr: alters calcium mobilization in TMEM16A HEK293 cells, counter-screen; TMEM16A/YFP HEK293, Fluo4 calcium mobilization; calcium response (% of ionomycin), % at 10 µM; 2% of 2,300 active; shares compounds with ANO1 block;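 active = duplicate-averaged calcium signal over 20% of the ionomycin maximum, relative to buffer baseline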;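 also: each well's signal is peak minus trough fluorescence divided by its pre-addition baseline; 0% = buffer wells and 100% = ionomycin wells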
YFP-HEK293 quench: acts in parental YFP-HEK293 cells lacking TMEM16A, counter-screen; shares compounds with ANO1 block; iodide YFP quench, ionomycin; YFP ratio F(max-min)/F0 at 10 µM; 2,300 tested, under 10 active; AID 652233;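 active = yellow fluorescent protein signal ratio exceeding the buffer control mean by over 5 SD of those controls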;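 also: ratio is mean of duplicate wells from kinetic YFP trace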
ClC-1 rat inh: selectivity of TMEM16A inhibitors: inhibition of rat ClC-1 chloride channel; shares compounds with ANO1 block; CHO ClC-1-YFP, iodide influx fluorescence quench; iodide control reads 0, buffer control 100; ratio percent, % at 10 µM; 2,300 tested, under 10 active; AID 652236;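 active = duplicate-mean ratio percent above the mean of iodide-only control wells, which defines zero, plus 5 of their SD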;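 also: higher percent means stronger block of ClC-1 iodide influx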
Target sequence (P35524 whole entry, looked up): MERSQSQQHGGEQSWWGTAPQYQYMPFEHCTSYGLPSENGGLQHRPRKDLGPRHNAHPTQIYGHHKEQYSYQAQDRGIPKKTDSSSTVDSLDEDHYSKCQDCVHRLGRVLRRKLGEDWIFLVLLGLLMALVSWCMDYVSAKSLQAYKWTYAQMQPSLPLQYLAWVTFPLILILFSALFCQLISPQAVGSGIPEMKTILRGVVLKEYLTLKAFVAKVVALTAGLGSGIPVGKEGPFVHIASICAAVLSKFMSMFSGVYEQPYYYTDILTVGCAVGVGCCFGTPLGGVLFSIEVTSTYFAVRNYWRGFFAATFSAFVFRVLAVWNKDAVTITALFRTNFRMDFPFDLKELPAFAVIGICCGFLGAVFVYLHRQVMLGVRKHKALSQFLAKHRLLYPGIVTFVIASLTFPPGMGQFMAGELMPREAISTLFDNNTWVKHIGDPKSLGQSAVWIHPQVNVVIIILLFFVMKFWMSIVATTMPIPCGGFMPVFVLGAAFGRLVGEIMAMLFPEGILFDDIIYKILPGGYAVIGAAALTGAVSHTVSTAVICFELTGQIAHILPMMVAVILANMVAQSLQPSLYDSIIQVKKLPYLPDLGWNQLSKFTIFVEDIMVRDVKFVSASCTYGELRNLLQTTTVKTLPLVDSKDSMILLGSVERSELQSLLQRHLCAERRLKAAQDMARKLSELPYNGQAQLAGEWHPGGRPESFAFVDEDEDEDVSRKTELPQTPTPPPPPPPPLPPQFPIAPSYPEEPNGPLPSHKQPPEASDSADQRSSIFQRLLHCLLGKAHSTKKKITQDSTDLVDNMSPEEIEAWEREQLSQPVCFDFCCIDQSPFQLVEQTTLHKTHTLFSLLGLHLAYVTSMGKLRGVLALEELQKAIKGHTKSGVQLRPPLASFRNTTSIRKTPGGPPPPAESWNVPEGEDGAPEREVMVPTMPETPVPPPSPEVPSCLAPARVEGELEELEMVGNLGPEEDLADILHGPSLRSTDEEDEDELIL
MPTP counter: Rhodamine 123 counter-screen of mitochondrial pore hits | isolated mitochondria, membrane potential, Rhodamine 123 fluorescence | shares compounds with MPTP inh | inhibition, % at 10 µM | 78% of 5,000 active | AID 624504; in the data active = inhibition above about 22%;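 also: 0% = DMSO vehicle and 100% = positive control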
* marks the source's active call; other numbers are inactive results; i = inactive; nt = not tested or not shown; ! = not active in a repeat.

SMILES	GRIN3A LBD mod	MPTP inh	ANO1 block	TMEM16A act	CRFBP-R2 block	CRFBP-R2 agonist	TMEM16A reconf	TMEM16A Ca cntr	YFP-HEK293 quench	ClC-1 rat inh	MPTP counter
O=C(COC(=O)C1CCN(S(=O)(=O)c2ccc3c(c2)OCCO3)CC1)NC1CCCCC1	2	-1	i	i	-10	0	nt	nt	nt	nt	nt
CC(=O)c1ccc(N2CCN(C(=O)Nc3ccc(C)cc3)CC2)cc1	-1	-6	i	i	32	-2	nt	nt	nt	nt	nt
CC1(C)CC2CC(C)(CN2/C=N/c2sc3c(c2C#N)CC(C)(C)NC3(C)C)C1 (stereo unspecified)	-2	-2	i	i	-7	-1	nt	nt	nt	nt	nt
CC(=O)c1ccc(NC(=O)Nc2cccc(Cl)c2)cc1	35*	101*	25*	i	-26	53*	54%*	i	-1.1	-27	88*
OC(COc1ccc2ccccc2c1Br)Cn1ccnc1 (stereo unspecified)	-1	2	25*	i	-7	0	i	i	-1	-1	nt
CCN1CCN(CCC(=O)Nc2ccc(F)c(F)c2)CC1	2	2	i	i	2	2	nt	nt	nt	nt	nt
Cc1ccc(Cn2cc(CN3CC(N4CCSCC4)CS3(=O)=O)nn2)cc1 (stereo unspecified)	nt	0	nt	nt	nt	nt	nt	nt	nt	nt	nt
CC(C)Oc1ccc(C(=O)Nc2cccc(S(=O)(=O)N3CCCC3)c2)cc1	0	-1	nt	i	10	-3	nt	nt	nt	nt	nt
CCCCc1ccc(NC(=S)NCCO)cc1	-2	2	i	i	11	-1	nt	nt	nt	nt	nt
Cc1ccc(C)c(S(=O)(=O)C(C#N)c2nc3ccccc3nc2N2CCOCC2)c1 (stereo unspecified)	-2	53*	25*	i	63*	6	22%*	i	-0.89	-14	73*
CC(C)Cc1ccc(C(C)C(=O)Nc2cccnc2)cc1 (stereo unspecified)	1	85*	25*	i	-25	62*	52%*	i	-1.1	-12	79*
N#CCC(=O)Nc1ccc(C(=O)OCC(=O)C23CC4CC(CC(C4)C2)C3)cc1	2	-1	i	i	-18	0	nt	nt	nt	nt	nt
CCOC(=O)c1c(NS(=O)(=O)c2ccc(Br)cc2)sc2c1CCC2	-3	46	100*	i	18	24	70%*	i	-0.9	-6	nt
O=[N+]([O-])c1ccc(/C=N/Nc2nc(NCc3ccccc3)nc(N3CCOCC3)n2)cc1	1	0	i	i	5	0	nt	nt	nt	nt	nt
Cc1nnc(NC(=O)CSc2ncnc3c2cnn3-c2ccccc2C)s1	-5	1	i	i	-9	0	nt	nt	nt	nt	nt
CN1N=C(N)c2cn(C3OC(COP(=O)(O)O)C(O)C3O)c3ncnc1c23 (stereo unspecified)	-1	1	nt	i	-50	10	nt	nt	nt	nt	nt
COc1ccccc1N1CCN(c2cc(=O)n(-c3ccccc3Cl)c(=O)[nH]2)CC1	2	7	100*	i	-16	0	i	i	-1	-8	nt
COc1ccc(Cn2cccc(NC(=O)Nc3ccc(F)cc3)c2=O)cc1	-3	-2	i	i	19	2	nt	nt	nt	nt	nt
COc1ccc(-c2nc(CN3CCN(c4ncnc5ccccc45)CC3)c(C)o2)c(OC)c1	-1	66*	100*	i	-31	-3	20%*	i	-1.1	-15	29*
COc1cccc(CN(C)C(=O)c2cc(COc3ccc4ncccc4c3)on2)c1	1	97*	25*	i	1	-1	38%*	i	-0.98	-34	97*
Oc1c(C=Nc2cccnc2)sc2ccccc12	6	0	i	i	-28	6	i	i	-1	-5	nt
CC(C)c1nn2c(N)c(/C=C3\C=Nc4ccccc43)c(=O)nc2s1	1	6	i	i	-22	0	nt	nt	nt	nt	nt
N#Cc1c(C(F)(F)F)cc(-c2cccc(Cl)c2)[nH]c1=O	-11	94*	25*	i	13	0	28%*	i	-1.1	-8	89*
CCC(C)C(NC(=O)C1CCC(C)CC1)C(=O)Nc1cc(OC)ccc1OC (stereo unspecified)	-2	0	25*	i	3	0	i	i	-1.1	-6	nt
Cc1cccc(S(=O)(=O)Nc2nc3ccccc3nc2Nc2ccc3c(c2)OCO3)c1	21*	97*	25*	i	13	3	20%*	i	-1	-16	65*
O=C(NCc1ccc(N2CCCC2=O)cc1)c1cccc(Cl)c1	-2	1	i	i	5	-3	nt	nt	nt	nt	nt
CCOc1ccc(Br)cc1S(=O)(=O)Nc1ccc(NC(=O)c2ccccc2C)cc1	-4	1	i	i	-5	1	nt	nt	nt	nt	nt
CSc1nc2ccc(NS(=O)(=O)c3cccc(Cl)c3Cl)cc2s1	16*	60*	100*	i	-23	-1	62%*	i	-0.92	-16	64*
O=C(CCc1ccc(S(=O)(=O)NCCc2ccccc2)cc1)N1CCN(Cc2ccc3c(c2)OCO3)CC1	nt	54*	25*	i	nt	nt	i	i	-0.82	-3	24*
